Results on 40 molecules are retold here after PubChem BioAssay (Tox21).

The structures appear in SMILES notation. Several values for one entry are separate records, joined by “and”; a condition that tells them apart may be missing. Equal entries are not always repeated. More than one record can exist for a structure, and the calls need not agree. Activity calls are given as the source filed them. Calls come from the whole dose curve; as a rule, active = well fitted activation curve with a large enough effect in the repeat runs; inconclusive = weak or mixed curves; inactive = flat fitted curve, though single readings scatter.
% is set by controls: 0 for no effect and ±100 for the full control effect; potency is the fitted concentration of half-maximal effect.

A short description of the experiment: Caspase-3/7 induction in CHO-K1 cells by small molecules, qHTS assay (AID 1346980). Note: nearly all actives have a fitted effect of over 15% in size. The conditions noted are these: CHO-K1 caspase-3/7 induction, Caspase-Glo luminescence, 17 h; series mostly up to 92.4 µM; caspase-3/7 activation: at the top concentration. The source says: National Center for Advancing Translational Sciences [NCATS]
NIH Chemical Genomics Center [NCGC]
U.S. Environmental Protection Agency [EPA]
National Institutes of Environmental Health Sciences [NIEHS]
National Toxicology Program [NTP]
Apoptosis is a process of programmed cell death and plays a central role in the development of multicellular organisms. It is a highly regulated process and induces cell death by activating caspases, which are the members of cysteine aspartic acid-specific protease (caspase) family. Caspases involved in apoptosis are classified by their mechanism of action as initiator caspases (caspase-2, -8, -9 and -10) and executioner caspases (caspase-3, -6, and -7). Inhibition of apoptosis results in number of cancers, autoimmune diseases, inflammatory diseases and viral infection. To identify small molecule compounds that induce apoptosis, a homogeneous, luminescent Caspase-Glo 3/7 assay was used. Wild type CHO-K1 cells were used to screen Tox21 libraries for identifying caspase-3/7 activity inducers.
CHO-K1 cells were dispensed at 1,500 per well in 5uL of culture medium into white solid bottom 1536-well plates (Corning Life Sciences, Corning, NY) using a Multidrop Combi (Thermo Scientific, Waltham, MA) dispenser. The assay plates were incubated at 37 C and 5% CO2 for 5hr, and then 23nL of compounds dissolved in DMSO and positive control were transferred using a Pintool station (Wako, San Diego, CA). The assay plates were incubated at 37C and 5% CO2 for 17hr. For caspase-3/7 activity read, 4uL of Caspase-Glo 3/7 reagent (Promega Corporation, Madison, WI) was added to each well of the assay plates using Flying Reagent Dispenser (FRD, Aurora Discovery, San Diego, CA) and incubated the assay plates at room temperature for 30min. The luminescence signal was quantified using a ViewLux plate reader (Perkin Elmer, Shelton, CT).
In general terms: qHTS replaces the single test concentration by a dilution series.
For the molecule `Cc1scc2c1N(C(=O)CN1CCN(C)CC1)c1ccccc1NC2=O`, the “caspase-3/7 activation” value is -0.594% [at 42.5 µM] (inactive).
In the case of `CC(C)C(=O)c1c(C(C)C)nn2ccccc12`, the “caspase-3/7 activation” value is 1.42% [at 42.5 µM] (inactive).
As for `CC(C)CCCCCCc1ccc(O)cc1`, the Potency was 24.8 µM (active).
Consider `Cc1cc(OCCOCC[N+](C)(C)Cc2ccccc2)ccc1C(C)(C)CC(C)(C)C`, for which the “caspase-3/7 activation” value is -5.81% (inactive).
On the same count and under the same terms, under `CN1C(=O)c2ccc([N+](=O)[O-])cc2C1=O` stands 0.9% (inactive); under `O=C(O)CCc1ccccc1`, -1.65% (inactive).
Consider `O=C(Cl)c1cccc(C(=O)Cl)c1`, for which the Potency entry was “inactive”.
Same read-out and setting: in the case of `CCCCCCCCCCCC[N+](C)(C)C` it was “inactive”.
Take `CC(C)(C)NCC(O)COc1ccccc1OCC1CCCO1` (stereo not given): the “caspase-3/7 activation” value was -0.596% [at 42.5 µM] (inactive).
`CC[C@H]1CN2CCc3cc(OC)c(OC)cc3[C@@H]2C[C@@H]1C[C@H]1NCCc2cc(OC)c(OC)cc21`: the Potency is 30.7 µM (active) and inactive.
On to `c1cc(C(c2ccc(OCC3CO3)cc2)C(c2ccc(OCC3CO3)cc2)c2ccc(OCC3CO3)cc2)ccc1OCC1CO1` (stereo not given), for which the Potency was 28.3 µM (active).
Regarding `C1COC(NC(C2CC2)C2CC2)=N1`, the “caspase-3/7 activation” value was -0.403% [at 42.5 µM] (inactive).
Take `[Cl][In]([Cl])[Cl]`: the Potency result was “inactive”.
With `NC(N)=NC(=O)Cc1c(Cl)cccc1Cl`, the “caspase-3/7 activation” value was -0.478% [at 42.5 µM] (inactive).
On to `c1cnc2cc3c(cc2n1)C1CNCC3C1`, for which the “caspase-3/7 activation” value is -0.407% [at 42.5 µM] (inactive).
Regarding `O`, the Potency entry was “inactive”.
On to `CCCCC/C=C/CC1CC(=O)OC1=O` (stereo not given), for which the “caspase-3/7 activation” value is 0.484% (inactive).
With `Cc1ccc(-c2cc(C(F)(F)F)nn2-c2ccc(S(N)(=O)=O)cc2)cc1`, the Potency result is “inactive”.
Consider `CC(C(O)c1ccc(O)cc1)N1CCC(Cc2ccccc2)CC1` (stereo not given), for which the “caspase-3/7 activation” value is 0.0667% [at 42.5 µM] (inactive).
For `CCN(CC)C(=S)SSC(=S)N(CC)CC`, the “caspase-3/7 activation” value is -5.41% [at 42.5 µM] (inactive).
In the case of `O=C(OCc1ccccc1)c1ccc(O)cc1`, the Potency entry is “inactive”.
Consider `NC(N)=Nc1nc(CSCC/C(N)=N/S(N)(=O)=O)cs1`, for which the Potency entry is “inactive”.
As for `Nc1cc(Cl)c(-c2cc(Cl)c(N)cc2Cl)cc1Cl`, the “caspase-3/7 activation” value was 13.3% (inactive).
For the molecule `c1ccc2n[nH]nc2c1`, the Potency entry was “inactive”.
For the molecule `CC1COc2c(N3CCN(C)CC3)c(F)cc3c(=O)c(C(=O)O)cn1c23` (stereo not given), the “caspase-3/7 activation” value is 0.613% [at 42.5 µM] (inactive).
Turning to `Nc1nc(=S)c2[nH]cnc2[nH]1`, the Potency result is “inactive”.
`c1ccc2c(c1)CCCC2C1=NCCN1` (stereo not given): the “caspase-3/7 activation” value is 0.916% [at 42.5 µM] (inactive).
As to `CC(C)(c1ccccc1)c1ccc(Nc2ccc(C(C)(C)c3ccccc3)cc2)cc1`, the Potency entry was “inactive”.
As to `CN(C)c1ccc(C(=C2C=CC(=[N+](C)C)C=C2)c2ccccc2)cc1`, the Potency is 5.96 µM (active) and 3.35 µM (active).
On to `O=C(Oc1ccccc1)c1ccccc1O`, for which the Potency result is “inactive”.
Still for that read-out and setting: under `CCc1cc(C(C)(C)C)c(O)c(C(C)(C)C)c1` stands “inactive”; under `Cc1ccnc2c1NC(=O)c1cccnc1N2C1CC1`, “inactive”.
Turning to `BrC1CCC(Br)C(Br)CCC(Br)C(Br)CCC1Br` (stereo not given), the Potency was 60.9 µM (active).
Regarding `Cc1ccc(S(=O)(=O)Oc2ccc(N=Nc3ccc(-c4ccc(N=Nc5c(O)ccc6cc(S(=O)(=O)O)cc(S(=O)(=O)O)c56)c(C)c4)cc3C)cc2)cc1`, the Potency entry was “inactive”.
Regarding `O=C(O)Cn1cnnn1`, the “caspase-3/7 activation” value was -0.827% [at 42.5 µM] (inactive).
For `CCC[C@H](N[C@@H](C)C(=O)N1[C@H](C(=O)O)C[C@@H]2CCCC[C@@H]21)C(=O)OCC`, the Potency entry is “inactive”.
Turning to `CCn1cc(C(=O)O)c(=O)c2cc(F)c(N3CCNC(C)C3)c(F)c21` (stereo not given), the “caspase-3/7 activation” value is 1.29% [at 42.5 µM] (inactive).
Turning to `CCN(CC)c1ccc2c(C)cc(=O)oc2c1`, the Potency entry is “inactive”.
`CC(=O)C1=C(C)[C@@H]2C[C@@]3(C1)[C@H](C)CC[C@H]3C2(C)C`: the Potency result was “inactive”.
Turning to `Cc1cc(Cc2cc(C)cc(C(C)(C)C)c2O)c(O)c(C(C)(C)C)c1`, the Potency is 27.4 µM (active) and 61.1 µM (active).
